# About 79,000 compounds went through this panel and 15% of them were active in at least one assay; those are over-represented in the sample as a whole. Values without a mark were called inactive. Active and inactive are the calls of the source. Rule as the data show it: active = growth inhibition above about 70%; inactive = the rest.
# Assay: NCI Yeast Anticancer Drug Screen. Data for the rad50EPP+ strain (AID 151);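 also: 0% = growth of vehicle-treated control cultures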
# Conditions: S. cerevisiae rad50 mutant strain, stronger effect = higher value
# Protocol: Growth inhibition of yeast strains with defined genetic alterations is measured as a screen for potential anti-cancer activity. Selected strains with alterations in DNA damage repair or cell cycle control were exposed to compounds and growth inhibition was measured relative to vehicle treated controls. The strain used in this assay is rad50EPP+
SMILES,growth inhibition (at 1.2 µM),growth inhibition (at 3.7 µM),growth inhibition (at 11.0 µM),growth inhibition (at 33.0 µM),growth inhibition (at 100.0 µM)
Cc1ccc(S/N=C\c2ccccc2O)cc1,4%,3%,6%,17%,35%
O=C(c1ccc(Cl)cc1Cl)C(Cl)Cl,40%,53%,65%,94% (active),96% (active)
C=CC(C)(O)CCC1C(=C)C(O)CC2C(C)(C)CCCC12C (stereo not given),4%,-6%,12%,0%,-40%
Cc1cc(S(=O)(=O)/N=C(/NN)NNc2cccc(C(F)(F)F)n2)c(S)cc1Cl,-8%,-24%,-28%,-52%,-50%
OC1CSCCCSCCSCCCSC1,-30%,-52%,-49%,-29%,-35%
COc1ccc(/C=C/C(=O)C(C)(C)Br)cc1,79% (active),93% (active),96% (active),97% (active),98% (active)
c1ccc2c(c1)c1ncccc1c1nccnc21,15%,33%,43%,69%,63%
COc1ccc(C2c3cc4c(cc3OC(C)(O)C2C)OCO4)c(OC)c1 (stereo not given),6%,7%,12%,7%,4%
